# Assay outcomes as filed in PubChem BioAssay.
# Most compounds without a hit are left out; they make up all but 6.2% or so of the library.
# ATXN2 expr inh = reduces ATXN2 reporter expression in HEK-293 cells. HEK-293 ATXN2-luciferase reporter, luminescence, 24 h. Potency, µM (titrated, usually from 57 µM), for the others: at the highest dose activity change, negative = inhibition, most hits filed as inhibitors. actives 0.72% (n = 360,000). AID 1745845; further: on the % scale 0 is the no-effect control and ±100 the full control effect; nearly all actives have a fitted effect of over 55% in size
#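 qHTS (up to 57 uM final) was run with 24 h compound exposure of reporter cells at 37 °C. Each well was multiplexed: SteadyGlo luminescence measured ATXN2-luciferase expression after a fluorogenic Gly-Phe-AFC viability readout (25 uM final).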
# S2 tox = viability counter-screen for ATXN expression inhibitors; actives 0.49% (n = 400,000); S2 cells (HEK-293 line with an ATXN2-luciferase reporter) viability, CellTiter-Fluor protease fluorescence, 24 h; Potency, µM (series often up to 56.7 µM), actives largely listed as cytotoxic; further: nearly all actives have a fitted effect of over 40% in size
# HT1080-NT tox = kills 2HG-producing HT-1080-NT fibrosarcoma cells; HT-1080-NT fibrosarcoma viability, CellTiter-Glo ATP luminescence, 48 h; actives 1.6% (n = 360,000); Potency, µM (titrated, usually from 46.1 µM), for inactives: at the top dose activity, negative = less viability, most hits filed as cytotoxic;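 further: NT is the 2HG producing partner of a matched IDH1 knockdown line; 0% = DMSO-treated cells and -100% = media-only wells without cells; nearly all actives have a fitted effect of over 55% in size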
#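 A 48-hour cytotoxicity screen used HT-1080-NT cells plated 2 hours before compound delivery. ATP-based CellTiter-Glo luminescence measured viability, normalized to DMSO and no-cell controls.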
# HT1080 IDH1KD tx = kills HT-1080 cells with IDH1 knockdown. Potency, µM (doses to about 46.1 µM), for inactives: top-dose activity, negative = toxicity, most hits filed as cytotoxic. HT-1080 IDH1 knockdown viability, ATP luminescence, 48 h. AID 686971. actives 2% (n = 360,000);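 further: 0% = DMSO wells and -100% = cell-free medium wells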
#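 IDH1KD HT-1080 cells, 750/well, RPMI + 5% FBS; compound pinned after 2 h settling; 48 h, 37 °C; CellTiter-Glo luminescence; % activity normalised to DMSO and no-cell wells; curves fitted, classed by r2 and efficacy.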
# KB-V1 cytotox = kills drug-selected multidrug resistant KB-V1 cells. actives 3.4% (n = 400,000). KB-V1 MDR cells viability, CellTiter-Glo, 72 h. Potency, µM (titrated, usually from 46.1 µM), actives largely listed as cytotoxic; further: on the % scale 0 is the no-effect control and ±100 the full control effect; nearly all actives have a fitted effect of over 60% in size
#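 KB-V1 cells (P-gp-expressing MDR subline of KB-3-1) in phenol-red-free DMEM with 10% FBS were exposed to library compounds over a concentration series for 72 h at 37 degrees C. Viability read by CellTiter-Glo luminescence; concentration-effect curves fitted after normalization.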
# KB-3-1 tox = kills parental KB-3-1 adenocarcinoma cells; actives 1.4% (n = 400,000); KB-3-1 viability, CellTiter-Glo ATP luminescence, 72 h; AID 1347075; Potency, µM (doses to about 46.1 µM), hits mostly cytotoxic; further: on the % scale 0 is the no-effect control and ±100 the full control effect; nearly all actives have a fitted effect of over 60% in size
#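 Cytotoxicity measured as CellTiter-Glo luminescence after 72 h at 37 C. Compound titrations were pinned onto drug-naive KB-3-1 parental adenocarcinoma cells grown in DMEM with 10% FBS, and normalized data fitted to concentration-response curves.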
# The depositor's hits bear a star; i = inactive; ? = inconclusive; . = no result given; [ ] = dose if it differs, or a comment. The call rests on the fitted dose curve; in most records, active means well fitted curve in the direction sought with a large enough effect; inconclusive means small, poorly fitted or top-dose-only effect, or another doubt; inactive means no such curve, though single readings can be large; an effect the other way counts as inactive or inconclusive. Potency means the concentration at half of the fitted maximal effect.
SMILES,ATXN2 expr inh,S2 tox,HT1080-NT tox,HT1080 IDH1KD tx,KB-V1 cytotox,KB-3-1 tox
C(=N\n1cnnc1)/c1cccc2ccccc12,-9%,i,-1%,-2%,10µM*,?
CNc1ccc(Br)cc(C(=O)/C=C/c2ccc(Cl)cc2Cl)c1=O,?,?,?,21µM*,?,?
CC1CC(C)CN(S(=O)(=O)c2ccc(Oc3ccc([N+](=O)[O-])cc3)cc2)C1 (stereo not given),-33%,i,8%,2%,13µM*,?
Nc1c(C(=O)c2ccc(Cl)cc2)sc2c1c(=O)[nH]c(=O)n2-c1ccccc1,-14%,i,-1%,-8%,i,i
CCN(CC)CCNC(Cc1ccccc1)c1cccc(OC)c1 (stereo not given),7%,i,-9%,-6%,23µM*,i
CCOC(=O)c1c(C)[nH]c(C(=O)OCC(=O)Nc2cc(Cl)ccc2OC)c1C,-31%,i,-19%[9.24 µM],?,9.2µM*,i
CSc1ccc(CCNC(=O)CCc2c(C)nc3c(c(C)nn3-c3ccc(C)c(C)c3)c2C)cc1,11%,i,.,.,i,i
COc1cc(OC)cc(C(=O)Nc2cc(-c3nc4cc(Cl)ccc4o3)ccc2Cl)c1,103%,i,.,.,i,?
Cn1ccnc1Sc1cc(NCCCO)c([N+](=O)[O-])c2nonc12,?,?,4.1µM*,?,i,i
CCCN1CCC(=NNc2ccc(S(=O)(=O)N3CCOCC3)cc2[N+](=O)[O-])CC1,-20%,i,?,15µM*,7.3µM*,4.6µM*
Cc1ccc(-n2nnnc2SCc2nnc(-c3ccccc3Br)o2)cc1,17%,i,0%,-8%,16µM*,i
CSc1nc(SCC(=O)NCc2ccco2)c2c3c(sc2n1)COC(C)(C)C3,-11%,i,7.9µM*,7.1µM*,3.7µM*,i
CCn1cc(Cl)c(C(=O)N2N=C3/C(=C/c4cccs4)CCCC3C2c2cccs2)n1 (stereo not given),-15%,?,?,-29%,21µM*,?
O=C(Nc1cccnc1)c1ccc([N+](=O)[O-])o1,1%,i,?,?,?,?
COc1cc(CN2CCOc3ccc(CN4CCC(O)(c5cccnc5)CC4)cc3C2)ccc1F,.,i,.,.,.,.
CCNc1ccc(Br)cc(C(=O)/C=C/c2ccc(Cl)cc2)c1=O,22µM*,.,?,?,18µM*,16µM*
CCCCNCCOCCOc1ccc(C)cc1Br,-8%,i,-30%,-23%,16µM*,i
COc1ccccc1NC(=S)N1CCC(c2nc3cc(C)c(C)cc3[nH]2)CC1,5%,i,4%,-7%,i,i
CC1CCC(C(C)C)C(OCC(O)CN2CCOCC2)C1 (stereo not given),-14%,i,4%,8%,i,?
CCOc1ccc(-c2cc(CCCC(=O)NCCc3ccc(OCC)c(OCC)c3)no2)cc1,-33%,i,.,.,i,i
O=C(Nc1ccc(C(F)(F)F)cc1)c1cc(S(=O)(=O)NC2CCCCCC2)ccc1F,32µM*,.,.,.,18µM*,?
CCOCCCNC(=O)C(c1ccc(Cl)cc1)N(Cc1cccs1)C(=O)c1ccc(NC(C)=O)cc1 (stereo not given),-8%,i,.,.,i,i
Cc1cccc(-n2ncc3c(Nc4ccc(Oc5ccc(Cl)cc5)cc4)ncnc32)c1,?,?,.,.,i,i
CCN1CCN(C(=O)c2cnn(-c3ncc4c(n3)-c3ccccc3CCC4)c2COC)CC1,.,i,.,.,.,.
CN(C)c1ccc(/C=C/c2ccnc3ccc(O)cc23)cc1,.,.,.,.,i,?
CCc1ccc(S(=O)(=O)Nc2cccc(-c3ccc(N4CCCCC4)nn3)c2)s1,0%,?,.,.,i,i
